Screening data deposited in PubChem by several laboratories.
Sampled rows, rich in hits. Any-hit rate of the full collection: about 2.4%.
Arbovirus anti: antivirals against arbovirus infection | hit rate 0.37% among 200,000 | AID 1251 | arbovirus infection cell-based antiviral screen | inhibition, % at 10 µM; in the data active = inhibition above about 30%
MEKK2 mut-MEK5: signal of MEK5 binding to mutant human MEKK2 PB1 domain. percent response, % at 10 µM. bead flow cytometry, Alexa488-MEK5 binding to MEKK2 mutant. hit rate 0.35% among 290,000; in the data active = percent response above about 24%, passing the limit was not always enough
Pf gamet viab: kills late stage P. falciparum gametocytes; P. falciparum stage V gametocytes, ATP luminescence, 24 h; inhibition, % at 10.9 µM; hit rate 0.065% among 150,000; AID 743093;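 active = inhibition above the mean plus 3 SD of compounds within the control limits, set per campaign, cut at about 38% in these data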;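 note: 0% = DMSO wells and 100% = medium only without gametocytes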
MEKK2wt PB1 HTS: raises or lowers MEK5 binding to wildtype human MEKK2 PB1 domain; bead flow cytometry, Alexa488-MEK5 binding to MEKK2 WT; actives lie on both sides; binding response (% of control), % at 10 µM; hit rate 1.1% among 290,000; Q9Y2U5; in the data active = binding response below about 67% or above about 130%
MEKK3 PB1 HTS: MEKK3-MEK5 PB1 interaction, increase or decrease; Q99759; bead-based flow cytometry, Alexa488-MEK5 binding to MEKK3; actives lie on both sides; 0 = blocked by unlabeled MEK5, 100 = vehicle; binding response (% of control), % at 10 µM; hit rate 1.4% among 290,000;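 active = binding response more than 3 SD above or below the average of its plate-row segment, actives on both sides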;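 note: Alexa488 bead fluorescence after subtracting the streptavidin-only scavenger bead signal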
Target sequence (Q99759 whole entry, looked up): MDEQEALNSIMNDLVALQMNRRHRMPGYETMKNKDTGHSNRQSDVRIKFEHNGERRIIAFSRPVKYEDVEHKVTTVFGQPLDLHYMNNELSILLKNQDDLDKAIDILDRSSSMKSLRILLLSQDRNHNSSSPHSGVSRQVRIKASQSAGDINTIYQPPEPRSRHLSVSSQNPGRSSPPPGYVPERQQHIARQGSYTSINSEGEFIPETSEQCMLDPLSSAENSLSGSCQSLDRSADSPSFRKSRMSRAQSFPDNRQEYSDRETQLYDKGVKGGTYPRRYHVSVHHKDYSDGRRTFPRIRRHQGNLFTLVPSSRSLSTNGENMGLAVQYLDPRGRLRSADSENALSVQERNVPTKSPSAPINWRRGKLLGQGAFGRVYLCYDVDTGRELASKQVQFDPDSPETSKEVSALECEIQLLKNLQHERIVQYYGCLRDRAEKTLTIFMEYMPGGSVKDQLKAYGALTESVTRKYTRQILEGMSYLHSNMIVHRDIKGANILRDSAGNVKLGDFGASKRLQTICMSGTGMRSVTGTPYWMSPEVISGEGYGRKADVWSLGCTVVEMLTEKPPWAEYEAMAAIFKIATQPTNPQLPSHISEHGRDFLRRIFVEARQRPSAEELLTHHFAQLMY
MEKK2wt confirm: raises or lowers MEK5 binding to wildtype human MEKK2, retest | shares compounds with MEKK3 PB1 HTS | bead flow cytometry, Alexa488-MEK5 binding to MEKK2 WT; actives lie on both sides | binding response (% of control), % at 10 µM | hit rate 2.4% among 5,900 | AID 1892; in the data active = binding response below about 16% or above about 210%; inactive = in between
MEKK2mut confirm: signal of MEK5 binding to mutant human MEKK2, retest; bead flow cytometry, Alexa488-MEK5 binding to MEKK2 mutant; hit rate 2% among 5,900; percent response, % at 10 µM; shares compounds with MEKK3 PB1 HTS; AID 1893; in the data active = percent response mostly above about 71%, no sharp cut-off; inactive = mostly below about 38%;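 note: higher means compound restores mutant binding toward wildtype level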
MEKK3-MEK5 inh: MEKK3-MEK5 PB1 inhibition, single concentration confirmation; shares compounds with MEKK3 PB1 HTS; bead flow cytometry, Alexa488-MEK5 binding to MEKK3; active compounds read low; binding response (% of control), % at 10 µM; hit rate 1.8% among 5,900; AID 1894;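 active = binding response below 72% of control, or above a set upper limit, though filed actives all read lower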;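 note: 100% = DMSO only wells and 0% = binding blocked by excess unlabeled MEK5; lower values mean stronger disruption of MEK5 binding to MEKK3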
* hit, by the source's call; [ ] = remark or other dose.

Results for CCc1cccc2c1NC(=O)C21OCCO1 ?
MEKK2 mut-MEK5: 2; MEKK2wt PB1 HTS: 101; MEKK3 PB1 HTS: 102

Results for COc1cc(C2NC(=O)NC(c3ccccc3)=C2C(C)=O)c(Cl)cc1OCC(=O)O (centres undefined) ?
Arbovirus anti: 9; MEKK2 mut-MEK5: -1; Pf gamet viab: 15; MEKK2wt PB1 HTS: 96; MEKK3 PB1 HTS: 107

Results for O=C(c1ccc2[nH]c3c(c2c1)CCCC3)N1CCN(c2ccc(F)cc2)CC1 ?
Arbovirus anti: -27; MEKK2 mut-MEK5: -1; Pf gamet viab: 14; MEKK2wt PB1 HTS: 103; MEKK3 PB1 HTS: 100

What do the screens show for `CCN(CC)c1ccc(C=C(c2nnnn2-c2ccc(C)cc2)c2nnnn2-c2ccc(C)cc2)cc1`?
Arbovirus anti: -13; MEKK2 mut-MEK5: 1; Pf gamet viab: -6; MEKK2wt PB1 HTS: 102; MEKK3 PB1 HTS: 131*; MEKK2wt confirm: 95; MEKK2mut confirm: 2; MEKK3-MEK5 inh: 104

How did Clc1nc(Cl)nc(NCCC2=CCCCC2)n1 do in these assays?
Arbovirus anti: 1; MEKK2 mut-MEK5: 2; Pf gamet viab: 19; MEKK2wt PB1 HTS: 103; MEKK3 PB1 HTS: 102

What do the screens show for `Oc1ccc(-c2n[nH]c(=S)n2-c2ccc3c(c2)OCCO3)c(O)c1`?
Arbovirus anti: 33*; MEKK2 mut-MEK5: -1; Pf gamet viab: -1; MEKK2wt PB1 HTS: 85; MEKK3 PB1 HTS: 70*[inhibitor]; MEKK2wt confirm: 105; MEKK2mut confirm: -2; MEKK3-MEK5 inh: 97

What do the screens show for `CCN1/C(=C/c2cccc[n+]2C)Sc2ccc(OC)cc21`?
MEKK2 mut-MEK5: 9; MEKK2wt PB1 HTS: 107; MEKK3 PB1 HTS: 103

What do the screens show for `CCOC(=O)C1=C(CC)Nc2ccccc2N=C1NC(=O)c1ccc(S(=O)(=O)N2CCCC2)cc1`?
Arbovirus anti: 15; MEKK2 mut-MEK5: -4; MEKK2wt PB1 HTS: 95; MEKK3 PB1 HTS: 101

How did CCOC(=O)c1ccc(NC(=S)NC2CCCC2)cc1 do in these assays?
Arbovirus anti: 0; MEKK2 mut-MEK5: -1; MEKK2wt PB1 HTS: 95; MEKK3 PB1 HTS: 65*[inhibitor]; MEKK2wt confirm: 99; MEKK2mut confirm: -2; MEKK3-MEK5 inh: 99

What do the screens show for `Cc1nnc(SCc2ccccc2)n(N)c1=O`?
Arbovirus anti: -11; MEKK2 mut-MEK5: -1; MEKK2wt PB1 HTS: 93; MEKK3 PB1 HTS: 69*[inhibitor]; MEKK2wt confirm: 100; MEKK2mut confirm: -2; MEKK3-MEK5 inh: 103

What do the screens show for `C[N+](C)(C)C/C=C1/COCO1`?
Arbovirus anti: 6; MEKK2 mut-MEK5: 27*; Pf gamet viab: 18; MEKK2wt PB1 HTS: 120; MEKK3 PB1 HTS: 117; MEKK2wt confirm: 111; MEKK2mut confirm: 13; MEKK3-MEK5 inh: 108

How did CCN(CC(O)CON=C1c2ccccc2-c2ccccc21)S(=O)(=O)c1ccc(C)cc1 (centres undefined) do in these assays?
Arbovirus anti: -19; MEKK2 mut-MEK5: 0; Pf gamet viab: 1; MEKK2wt PB1 HTS: 110; MEKK3 PB1 HTS: 141*; MEKK2wt confirm: 93; MEKK2mut confirm: -5; MEKK3-MEK5 inh: 100

Results for COC(=O)c1cc2c(C)c(C)c3ccccn3c-2c1C(=O)OC ?
Arbovirus anti: -16; MEKK2 mut-MEK5: 1; MEKK2wt PB1 HTS: 100; MEKK3 PB1 HTS: 100

How did COC(=O)C1CCN(C2CC(=O)N(c3cc(C)cc(C)c3)C2=O)CC1 (centres undefined) do in these assays?
Arbovirus anti: 2; MEKK2 mut-MEK5: -21; Pf gamet viab: -13; MEKK2wt PB1 HTS: 73; MEKK3 PB1 HTS: 78

Results for C=CCC(C)(NCc1ccccc1)c1ccco1 (centres undefined) ?
Arbovirus anti: 7; MEKK2 mut-MEK5: -16; MEKK2wt PB1 HTS: 2.0*[inhibitor]; MEKK3 PB1 HTS: 2.0*[inhibitor]; MEKK2wt confirm: 106; MEKK2mut confirm: 1; MEKK3-MEK5 inh: 97

What do the screens show for `CCCN1CNC(=S)N(Cc2ccccc2)C1`?
Arbovirus anti: 5; MEKK2 mut-MEK5: 0; Pf gamet viab: -13; MEKK2wt PB1 HTS: 98; MEKK3 PB1 HTS: 98
